Measurements as given in PubChem BioAssay (EPA / NIEHS).
Results filed as inconclusive are left out. Activity calls are given as the source filed them. The calls were made as follows: active = hit-call score of the fitted dose curve at least 0.9, where 1 is the maximum; inconclusive = response in the unintended direction; inactive = score below 0.9.

Experiment: TOX21_p53_BLA_p2_viability: Viability Assessment in the Tox21 HCT-116 p53 Agonism Beta-lactamase Assay, Phase 2 (AID 2283591);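 also: compound exposure lasted 16 h at 37 °C; actives lower the ATP signal meaning cytotoxicity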
Outline: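 HCT116 p53-bla cells, 4000/well, dosed after 5 h plating (217-fold dilution of DMSO stocks) and incubated 16 h at 37C. Viability taken as cellular ATP by CellTiter-Glo luminescence after 30 min RT; signal loss marks cytotoxicity.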
For CCOC(=O)c1ncn2c1CN(C)C(=O)c1cc(F)ccc1-2, the outcome was “inactive”. With CC1(C)CCC(NC(=O)[C@@H](N)CCC(=O)O)CC1 the outcome was “inactive”. With c1ccc2cc3c4ccccc4c4ccccc4c3cc2c1 the outcome was “inactive”. With OCC(CO)N[C@H]1C[C@](O)(CO)[C@@H](O)[C@H](O)[C@H]1O the outcome was “inactive”. With CN(C)CCCNCCC#N the outcome was “inactive”. For CCCCCCCCCCCCOC(=O)c1ccc(O)cc1, the outcome was “inactive”. For NC(=O)c1ccccc1N, the outcome was “inactive”. For O=C1c2ccccc2S(=O)(=O)N1CCCCN1CCN(c2ncccn2)CC1, the outcome was “inactive”. In the case of C/C(=N\O)c1ccc(OCC(=O)N2CCCCC2)cc1, the outcome is reported as “inactive”. In the case of COc1ccccc1N1CCN(CCCCNC(=O)c2ccc(-c3ccc(C(C)=O)cc3)cc2)CC1, the outcome is reported as “inactive”. In the case of CCC(=O)O[C@]1(C(=O)CCl)[C@@H](C)C[C@H]2[C@@H]3CCC4=CC(=O)C=C[C@]4(C)[C@@]3(F)[C@@H](O)C[C@@]21C, the outcome is reported as “inactive”. In the case of CC(CNC(=O)c1cccnc1)NC(=O)c1cccnc1 (stereo not drawn), the outcome is reported as “inactive”. With COc1cc(-c2ccc(=O)[nH]n2)ccc1OC(F)F the outcome was “inactive”. In the case of O=C(OC(=O)c1ccccc1)c1ccccc1, the outcome is reported as “inactive”. In the case of C1C[C@@H]2[C@H]3CC[C@H](C3)[C@@H]2C1, the outcome is reported as “inactive”. For Cl[Si](Cl)(c1ccccc1)c1ccccc1, the outcome was “inactive”. For O=C(OC1C[C@H]2CC[C@@H](C1)[N+]21CCCC1)C(O)(c1ccccc1)c1ccccc1 (stereo partly drawn), the outcome was “inactive”. For C[C@@H]1C[C@H]2[C@@H]3CCC4=CC(=O)C=C[C@]4(C)[C@@]3(F)[C@@H](O)C[C@]2(C)[C@@]1(O)C(=O)COC(=O)c1cccc(S(=O)(=O)O)c1, the outcome was “inactive”.
